Structures can show the parent of a compound that is named as a salt. ± gives the standard deviation of the averaged measurements.
Each compound was assayed on E. coli TESEC Mtb DapB (assay: growth (OD600 after 10 h); higher = more growth (less inhibition)). Conditions: arabinose induction (level): High; compound 0.1 mM; raw OD600 reference: median of DMSO wells […], cell-free background 0.041.
Experimental: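 TESEC E. coli strains in which the native enzyme is deleted and replaced by arabinose-inducible Mtb Asd, DapB, CysH or TrpD, each grown in its selective medium. Strains were screened against the Prestwick library at 0.1 mM and 1% DMSO in 384-well format at low and high arabinose induction. Growth is read as OD600 after 10 h in triplicate.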
Work on `COc1ccc2[nH]cc(CCNC(C)=O)c2c1` [Melatonin] yielded a growth of 0.202 ± 0.026.
With `CCC(NC(C)C)C(O)c1ccc(O)c(O)c1` (stereo not given) [Isoetharine mesylate salt] the growth was 0.187 ± 0.0097.
`Clc1ccc(C(Cn2ccnc2)OCc2ccsc2Cl)c(Cl)c1` (stereo not given) [Tioconazole] was tested, and the growth was 0.0486 ± 0.00086.
`Cc1onc(-c2c(F)cccc2Cl)c1C(=O)N[C@@H]1C(=O)N2[C@@H]1SC(C)(C)[C@@H]2C(=O)O` [Flucloxacillin sodium] showed a growth of 0.196 ± 0.0025.
Work on `C[n+]1ccccc1/C=N/O` [Pralidoxime chloride] yielded a growth of 0.223 ± 0.011.
With `CC(C)NC[C@@H](O)COc1ccc(CC(N)=O)cc1` [(R)-(+)-Atenolol] the growth was 0.243 ± 0.059.
Compound `C=CC1=C(C(=O)O)N2C(=O)[C@@H](NC(=O)/C(=N\OCC(=O)O)c3csc(N)n3)[C@H]2SC1` [Cefixime] has a growth of 0.0696 ± 0.022.
For `CCOC(=O)c1ccc(OC(=O)CCCCCNC(=N)N)cc1` [Gabexate mesilate], the growth was 0.177 ± 0.0061.
Work on `CNCCCN1c2ccccc2CCc2ccccc21` [Desipramine hydrochloride] yielded a growth of 0.171 ± 0.014.
`CC(C)NNC(=O)c1ccncc1` [Iproniazide phosphate] was tested, and the growth was 0.199 ± 0.02.
`N=c1nc(N2CCCCC2)cc(N)n1O` [Minoxidil] was tested, and the growth was 0.18 ± 0.0054.
In the case of `CC(C(=O)O)c1ccc(-c2ccccc2)c(F)c1` (stereo not given) [Flurbiprofen], the growth is reported as 0.208 ± 0.0072.
With `CC(NCCC(c1ccccc1)c1ccccc1)c1ccccc1` (stereo not given) [Fendiline hydrochloride] the growth was 0.0461 ± 0.00056.
With `CNC(=C[N+](=O)[O-])NCCSCc1csc(CN(C)C)n1` [Nizatidine] the growth was 0.205 ± 0.019.
`NNc1nncc2ccccc12` [Hydralazine hydrochloride] gave a growth of 0.19 ± 0.0027.
In the case of `Cn1nnc2c(C(N)=O)ncn2c1=O` [Temozolomide], the growth is reported as 0.194 ± 0.02.
`O=C1CCC(N2C(=O)c3ccccc3C2=O)C(=O)N1` (stereo not given) [Thalidomide] gave a growth of 0.189 ± 0.016.
Work on `CCCCCCNC(=O)n1cc(F)c(=O)[nH]c1=O` [Carmofur] yielded a growth of 0.179 ± 0.01.
In the case of `CCc1nc(N)nc(N)c1-c1ccc(Cl)cc1` [Pyrimethamine], the growth is reported as 0.173 ± 0.016.
In the case of `Cc1ncc(C[n+]2csc(CCO)c2C)c(N)n1` [Thiamine hydrochloride], the growth is reported as 0.227 ± 0.024.

Same assay, conditions: arabinose induction (level): Low; compound 0.1 mM; raw OD600 reference: median of DMSO wells 0.227, cell-free background 0.041
For `COc1ccc2[nH]cc(CCNC(C)=O)c2c1` [Melatonin], the growth was 0.23 ± 0.026.
Compound `CCC(NC(C)C)C(O)c1ccc(O)c(O)c1` (stereo not given) [Isoetharine mesylate salt] has a growth of 0.226 ± 0.031.
`Clc1ccc(C(Cn2ccnc2)OCc2ccsc2Cl)c(Cl)c1` (stereo not given) [Tioconazole] showed a growth of 0.0575 ± 0.017.
For `Cc1onc(-c2c(F)cccc2Cl)c1C(=O)N[C@@H]1C(=O)N2[C@@H]1SC(C)(C)[C@@H]2C(=O)O` [Flucloxacillin sodium], the growth was 0.259 ± 0.034.
Compound `C[n+]1ccccc1/C=N/O` [Pralidoxime chloride] has a growth of 0.284 ± 0.0069.
`CC(C)NC[C@@H](O)COc1ccc(CC(N)=O)cc1` [(R)-(+)-Atenolol] gave a growth of 0.25 ± 0.017.
Work on `C=CC1=C(C(=O)O)N2C(=O)[C@@H](NC(=O)/C(=N\OCC(=O)O)c3csc(N)n3)[C@H]2SC1` [Cefixime] yielded a growth of 0.0479 ± 0.0042.
Compound `CCOC(=O)c1ccc(OC(=O)CCCCCNC(=N)N)cc1` [Gabexate mesilate] has a growth of 0.16 ± 0.011.
Work on `CNCCCN1c2ccccc2CCc2ccccc21` [Desipramine hydrochloride] yielded a growth of 0.202 ± 0.0094.
For `CC(C)NNC(=O)c1ccncc1` [Iproniazide phosphate], the growth was 0.223 ± 0.034.
`N=c1nc(N2CCCCC2)cc(N)n1O` [Minoxidil] showed a growth of 0.209 ± 0.019.
`CC(C(=O)O)c1ccc(-c2ccccc2)c(F)c1` (stereo not given) [Flurbiprofen] gave a growth of 0.188 ± 0.023.
`CC(NCCC(c1ccccc1)c1ccccc1)c1ccccc1` (stereo not given) [Fendiline hydrochloride] showed a growth of 0.0491 ± 0.0046.
`CNC(=C[N+](=O)[O-])NCCSCc1csc(CN(C)C)n1` [Nizatidine] was tested, and the growth was 0.228 ± 0.025.
With `NNc1nncc2ccccc12` [Hydralazine hydrochloride] the growth was 0.229 ± 0.033.
In the case of `Cn1nnc2c(C(N)=O)ncn2c1=O` [Temozolomide], the growth is reported as 0.211 ± 0.0067.
`O=C1CCC(N2C(=O)c3ccccc3C2=O)C(=O)N1` (stereo not given) [Thalidomide] showed a growth of 0.24 ± 0.052.
`CCCCCCNC(=O)n1cc(F)c(=O)[nH]c1=O` [Carmofur] gave a growth of 0.201 ± 0.018.
With `CCc1nc(N)nc(N)c1-c1ccc(Cl)cc1` [Pyrimethamine] the growth was 0.191 ± 0.044.
Work on `Cc1ncc(C[n+]2csc(CCO)c2C)c(N)n1` [Thiamine hydrochloride] yielded a growth of 0.217 ± 0.015.
